Assay results reported in PubChem BioAssay (EPA / NIEHS).
Records with an inconclusive call do not appear. Some compounds were tested as several samples or in several runs, with calls that do not always agree. Activity calls are given as the source filed them. How the source made its calls, unless noted: active means hit-call score of the fitted dose curve at least 0.9, where 1 is the maximum; inactive means score below 0.9.

What was measured:
[1] = molecular target: human RAR-related Orphan Receptor gamma (RORg), RORC (gene 6097) (UniProt P51449); assay: ATG_RORg_TRANS: Attagene TRANS-FACTORIAL HepG2 Assay for human RAR-related Orphan Receptor gamma (RORg) (AID 2283011; active means hit-call score of the fitted dose curve at least 0.9, where 1 is the maximum)
Summary of the method: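 Transient MRTU transfection of HepG2 (TRANS format, exogenous NR-Gal4 chimera). 24 h dosing. Total RNA → oligo(dT) RT → PCR → 6-FAM labelling → HpaI cut → CE. Gain vs DMSO.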

[2] = molecular target: Retinoic acid receptor RXR-alpha (Homo sapiens) (UniProt P19793); assay: ATG_RXRa_TRANS: Attagene TRANS-FACTORIAL HepG2 Assay for human Retinoid X Receptor alpha (RXRa) (AID 2283012; active means hit-call score of the fitted dose curve at least 0.9, where 1 is the maximum)
Summary of the method: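 Transient transfection of human HepG2 with multiple GAL4-UAS reporter constructs; 24 h compound exposure; total RNA isolated, reverse-transcribed, PCR-amplified, 6-FAM labelled, HpaI-cut, resolved by capillary electrophoresis. Positive-direction fit versus DMSO.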

[3] = molecular target: human Retinoid X Receptor beta (RXRb), RXRB (gene 6257) (UniProt P28702); assay: ATG_RXRb_TRANS: Attagene TRANS-FACTORIAL HepG2 Assay for human Retinoid X Receptor beta (RXRb) (AID 2283013; active means hit-call score of the fitted dose curve at least 0.9, where 1 is the maximum)
Summary of the method: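 Transfect HepG2 with GAL4-UAS multi-reporter constructs (chimeric NR-Gal4, TRANS format); dose compound 24 h; isolate RNA, RT-PCR, FAM primer extension, HpaI digest; quantify by capillary electrophoresis; positive direction vs DMSO.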

[4] = molecular target: human Thyroid Receptor alpha (THRa1), THRA (gene 7067) (UniProt P10827); assay: ATG_THRa1_TRANS: Attagene TRANS-FACTORIAL HepG2 Assay for human Thyroid Receptor alpha (THRa1) (AID 2283014; active means hit-call score of the fitted dose curve at least 0.9, where 1 is the maximum)
Summary of the method: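 Transient HepG2 transfection, NR-Gal4 chimera driving GAL4-UAS reporters; 24 h compound exposure; total RNA, oligo(dT) RT, PCR, fluorescent primer extension, capillary electrophoresis. Upward direction vs DMSO control.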

[5] = read-out: E-selectin (Homo sapiens) (UniProt P16581); assay: BSK_3C_Eselectin: BioMAP Diversity Plus: 3C Assay for Eselectin Biomarker Activity (AID 2283015); conditions: primary human endothelial cells (HUVEC); actives raise or lower the signal
Summary of the method: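 HUVEC, 3C stimulation; compound exposure 24 h; E-selectin by ELISA; gain- or loss-of-signal fitted bidirectionally vs DMSO baseline.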

[6] = read-out: Interleukin-1 alpha (IL1a), IL1A (gene 3552); assay: BSK_BE3C_IL1a: BioMAP Diversity Plus: BE3C Assay for Interleukin-1 alpha (IL1a) Biomarker Activity (AID 2283016); conditions: primary human bronchial epithelial cells; actives raise or lower the signal
Summary of the method: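 BE3C primary human bronchial epithelium; cpd 24 h; IL-1a by ELISA; bidirectional fit vs DMSO; parallel SRB (0.1% SRB, 10% TCA fix, 560 nm) for cytotoxicity.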

[7] = read-out: Monocyte Chemoattractant Protein-1 (MCP1), CCL2 (gene 6347); assay: BSK_4H_MCP1: BioMAP Diversity Plus: 4H Assay for Monocyte Chemoattractant Protein-1 (MCP1) Biomarker Activity (AID 2283018); conditions: primary human endothelial cells (HUVEC); actives raise or lower the signal
Summary of the method: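 ELISA read-out of MCP-1 from human vascular endothelial primary cells taken at 24 hours after compound exposure. Activity was fitted in both directions relative to DMSO, which served as negative control.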

[8] = read-out: Human Leukocyte Antigen - DR isotype (HLADR), HLA-DRA (gene 3122); assay: BSK_3C_HLADR: BioMAP Diversity Plus: 3C Assay for Human Leukocyte Antigen - DR isotype (HLADR) Biomarker Activity (AID 2283019); conditions: primary human endothelial cells (HUVEC); actives raise or lower the signal
Summary of the method: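 HUVEC, 3C stimulation, 24 h post-dose; HLA-DR by ELISA; bidirectional curve fit vs DMSO baseline; gain or loss of signal scored.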

[9] = read-out: Interleukin-8 (IL8), CXCL8 (gene 3576); assay: BSK_3C_IL8: BioMAP Diversity Plus: 3C Assay for Interleukin-8 (IL8) Biomarker Activity (AID 2283020); conditions: primary human endothelial cells (HUVEC); actives raise or lower the signal
Summary of the method: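 ELISA read-out of IL-8 from human umbilical vein endothelium, measured 24 h after chemical dosing. Activity is expressed relative to DMSO negative control, with both increases and decreases fitted.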

[10] = read-out: Monokine induced gamma interferon (MIG), CXCL9 (gene 4283); assay: BSK_3C_MIG: BioMAP Diversity Plus: 3C Assay for Monokine induced gamma interferon (MIG) Biomarker Activity (AID 2283021); conditions: primary human endothelial cells (HUVEC); actives raise or lower the signal
Summary of the method: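 Read-out is ELISA detection of MIG on human umbilical vein endothelial cells, taken 24 h after dosing. Gain or loss of signal was scored relative to DMSO controls using bidirectional curve fitting.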

[11] = molecular target: human Vitamin D Receptor (VDR), VDR (gene 7421) (UniProt P11473); assay: ATG_VDR_TRANS: Attagene TRANS-FACTORIAL HepG2 Assay for human Vitamin D Receptor (VDR) (AID 2283022; active means hit-call score of the fitted dose curve at least 0.9, where 1 is the maximum)
Summary of the method: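 RT-PCR/capillary electrophoresis read-out of reporter mRNA induction in transiently transfected HepG2; 24 h dosing; chimeric NR-Gal4 (TRANS format); gain-of-signal fit against DMSO baseline.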

[12] = BSK_3C_SRB: Viability Assessment in the BioMAP Diversity Plus: 3C Assay (AID 2283023); conditions: primary human endothelial cells (HUVEC);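 further: fitted both ways against DMSO so a hit may be signal rise or drop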
Summary of the method: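 HUVEC, 24 h post-dose; 10% TCA fix, 0.1% SRB stain, A560 nm. Bidirectional curve fit vs DMSO negative control.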

[13] = BSK_3C_Vis: BioMAP Diversity Plus: 3C Assay for Morphology Visualization (AID 2283025); conditions: primary human endothelial cells (HUVEC);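 further: fitted both ways so gain or loss versus DMSO counts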;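 on AC50: light microscopy image of cell morphology used as background control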
Summary of the method: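 Chemicals were added to primary human umbilical vein endothelium, cells were incubated 24 h, and morphology was then visualized by light microscopy. Gain or loss of signal was fitted bidirectionally relative to DMSO.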

[14] = read-out: Pselectin, SELP (gene 6403); assay: BSK_4H_Pselectin: BioMAP Diversity Plus: 4H Assay for Pselectin Biomarker Activity (AID 2283026); conditions: primary human endothelial cells (HUVEC); actives raise or lower the signal
Summary of the method: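 ELISA read-out of P-selectin on human umbilical vein endothelium after 24 h of dosing. Values derive from bidirectional fitting relative to DMSO. Parallel SRB protein staining flagged overt cytotoxicity.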

[15] = BSK_4H_SRB: Viability Assessment in the BioMAP Diversity Plus: 4H Assay (AID 2283027); conditions: primary human endothelial cells (HUVEC);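 further: cells exposed to compound for 24 h before staining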;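 on AC50: curves fitted both ways versus DMSO so AC50 may be loss or gain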
Summary of the method: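 Human umbilical vein endothelial cells were dosed with chemical and, after 24 h, fixed with 10% TCA, stained with 0.1% sulforhodamine B, and read at 560 nm to give total protein as a cytotoxicity measure. Bidirectional fitting relative to DMSO control.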

[16] = BSK_BE3C_SRB: Viability Assessment in the BioMAP Diversity Plus: BE3C Assay (AID 2283028); conditions: primary human bronchial epithelial cells;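 on AC50: fitted both ways so AC50 may mark signal gain or loss versus DMSO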
Summary of the method: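 Primary human bronchial epithelium; chemical dosing, 24 h; 10% TCA fix, 0.1% SRB stain, A560; bidirectional fit vs DMSO baseline.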

[17] = read-out: Thrombomodulin, THBD (gene 7056); assay: BSK_3C_Thrombomodulin: BioMAP Diversity Plus: 3C Assay for Thrombomodulin Biomarker Activity (AID 2283029); conditions: primary human endothelial cells (HUVEC); actives raise or lower the signal
Summary of the method: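 Read-out is ELISA of thrombomodulin on human umbilical vein endothelium 24 h after chemical dosing. Gain or loss of signal is scored relative to DMSO. Overt cytotoxicity is checked in parallel cultures by sulforhodamine B staining.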

[18] = read-out: Urokinase-type plasminogen activator receptor (uPAR), PLAUR (gene 5329); assay: BSK_4H_uPAR: BioMAP Diversity Plus: 4H Assay for Urokinase-type plasminogen activator receptor (uPAR) Biomarker Activity (AID 2283030); conditions: primary human endothelial cells (HUVEC); actives raise or lower the signal
Summary of the method: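 HUVEC, 24 h post-dose; uPAR by ELISA; bidirectional fit vs DMSO baseline.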

[19] = read-out: Matrix Metallopeptidase 1 (MMP1), MMP1 (gene 4312); assay: BSK_BE3C_MMP1: BioMAP Diversity Plus: BE3C Assay for Matrix Metallopeptidase 1 (MMP1) Biomarker Activity (AID 2283024); conditions: primary human bronchial epithelial cells; actives raise or lower the signal
Summary of the method: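 Human bronchial epithelial cells (BE3C system) exposed to compound for 24 h; MMP1 then quantified by ELISA. Activity was fitted in both directions relative to DMSO.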

[20] = read-out: Monocyte Chemoattractant Protein-1 (MCP1), CCL2 (gene 6347); assay: BSK_3C_MCP1: BioMAP Diversity Plus: 3C Assay for Monocyte Chemoattractant Protein-1 (MCP1) Biomarker Activity (AID 2283017); conditions: primary human endothelial cells (HUVEC); actives raise or lower the signal
Summary of the method: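 HUVEC, 3C system; 24 h chemical exposure; MCP-1 by ELISA; bidirectional curve fit vs DMSO baseline.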

Measured: AC50

Chain of human Thyroid Receptor alpha (THRa1), THRA (gene 7067) (P10827 whole entry, looked up, the tested form may be a part): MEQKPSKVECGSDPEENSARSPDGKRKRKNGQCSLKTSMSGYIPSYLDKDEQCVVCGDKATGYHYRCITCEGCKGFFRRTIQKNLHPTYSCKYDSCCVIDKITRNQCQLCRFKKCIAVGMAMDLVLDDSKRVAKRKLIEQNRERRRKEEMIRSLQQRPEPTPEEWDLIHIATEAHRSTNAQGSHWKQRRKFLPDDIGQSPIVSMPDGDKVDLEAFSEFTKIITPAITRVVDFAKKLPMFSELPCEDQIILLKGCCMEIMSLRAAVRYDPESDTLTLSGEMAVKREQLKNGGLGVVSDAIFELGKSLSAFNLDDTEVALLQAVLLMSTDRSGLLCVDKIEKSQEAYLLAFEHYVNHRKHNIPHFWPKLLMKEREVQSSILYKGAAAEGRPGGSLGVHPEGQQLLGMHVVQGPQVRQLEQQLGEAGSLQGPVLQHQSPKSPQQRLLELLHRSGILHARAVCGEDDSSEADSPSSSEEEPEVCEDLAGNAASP
Chain of Retinoic acid receptor RXR-alpha (Homo sapiens) (P19793 whole entry, looked up, the tested form may be a part): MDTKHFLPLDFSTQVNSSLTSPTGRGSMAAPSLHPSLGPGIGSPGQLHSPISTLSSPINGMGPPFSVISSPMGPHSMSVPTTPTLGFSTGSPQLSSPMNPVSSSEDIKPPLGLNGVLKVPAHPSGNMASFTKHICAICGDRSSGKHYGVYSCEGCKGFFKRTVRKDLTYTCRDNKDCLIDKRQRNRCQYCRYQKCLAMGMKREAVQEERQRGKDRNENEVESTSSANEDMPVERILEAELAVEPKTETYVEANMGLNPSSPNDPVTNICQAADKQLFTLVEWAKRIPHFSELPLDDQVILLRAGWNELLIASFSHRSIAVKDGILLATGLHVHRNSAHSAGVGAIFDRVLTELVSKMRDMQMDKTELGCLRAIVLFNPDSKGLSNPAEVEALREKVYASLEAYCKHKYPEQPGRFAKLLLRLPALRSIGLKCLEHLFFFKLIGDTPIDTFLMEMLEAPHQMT
Chain of human RAR-related Orphan Receptor gamma (RORg), RORC (gene 6097) (P51449 whole entry, looked up, the tested form may be a part): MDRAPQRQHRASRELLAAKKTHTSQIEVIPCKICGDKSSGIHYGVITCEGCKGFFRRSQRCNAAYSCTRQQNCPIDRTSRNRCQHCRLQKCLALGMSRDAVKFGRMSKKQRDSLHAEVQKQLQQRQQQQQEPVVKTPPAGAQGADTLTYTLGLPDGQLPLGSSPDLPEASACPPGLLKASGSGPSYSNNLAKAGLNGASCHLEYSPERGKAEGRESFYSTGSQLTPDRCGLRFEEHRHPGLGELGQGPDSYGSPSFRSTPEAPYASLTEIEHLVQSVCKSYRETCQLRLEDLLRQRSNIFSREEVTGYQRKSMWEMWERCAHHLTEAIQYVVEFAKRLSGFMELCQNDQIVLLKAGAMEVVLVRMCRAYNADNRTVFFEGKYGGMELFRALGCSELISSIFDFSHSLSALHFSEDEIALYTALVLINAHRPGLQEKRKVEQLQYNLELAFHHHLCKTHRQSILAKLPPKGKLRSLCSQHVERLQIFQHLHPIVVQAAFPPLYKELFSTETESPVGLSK
Chain of human Retinoid X Receptor beta (RXRb), RXRB (gene 6257) (P28702 whole entry, looked up, the tested form may be a part): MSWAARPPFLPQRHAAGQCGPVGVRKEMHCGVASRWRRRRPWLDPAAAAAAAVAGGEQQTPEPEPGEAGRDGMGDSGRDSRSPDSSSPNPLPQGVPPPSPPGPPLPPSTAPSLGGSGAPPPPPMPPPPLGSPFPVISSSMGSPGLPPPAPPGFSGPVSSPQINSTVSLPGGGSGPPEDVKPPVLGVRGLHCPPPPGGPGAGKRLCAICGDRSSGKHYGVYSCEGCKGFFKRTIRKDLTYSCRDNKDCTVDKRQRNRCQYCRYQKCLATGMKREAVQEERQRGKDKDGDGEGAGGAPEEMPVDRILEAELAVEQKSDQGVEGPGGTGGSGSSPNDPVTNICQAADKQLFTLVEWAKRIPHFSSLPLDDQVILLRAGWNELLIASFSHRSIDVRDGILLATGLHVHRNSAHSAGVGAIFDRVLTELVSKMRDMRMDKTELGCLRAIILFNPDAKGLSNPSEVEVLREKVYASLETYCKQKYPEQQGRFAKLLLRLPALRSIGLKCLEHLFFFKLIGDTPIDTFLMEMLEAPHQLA
Chain of human Vitamin D Receptor (VDR), VDR (gene 7421) (P11473 whole entry, looked up, the tested form may be a part): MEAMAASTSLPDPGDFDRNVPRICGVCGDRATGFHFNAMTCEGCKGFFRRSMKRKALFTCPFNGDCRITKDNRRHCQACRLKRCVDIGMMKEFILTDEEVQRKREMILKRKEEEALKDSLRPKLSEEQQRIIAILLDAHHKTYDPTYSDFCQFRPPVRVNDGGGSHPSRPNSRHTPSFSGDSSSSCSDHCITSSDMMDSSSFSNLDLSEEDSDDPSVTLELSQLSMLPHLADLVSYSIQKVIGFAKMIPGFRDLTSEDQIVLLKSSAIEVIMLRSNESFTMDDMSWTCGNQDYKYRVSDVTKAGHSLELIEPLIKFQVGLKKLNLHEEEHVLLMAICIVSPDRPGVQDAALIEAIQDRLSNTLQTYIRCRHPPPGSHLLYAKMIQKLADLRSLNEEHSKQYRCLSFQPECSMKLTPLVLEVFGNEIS
Chain of E-selectin (Homo sapiens) (P16581 whole entry, looked up): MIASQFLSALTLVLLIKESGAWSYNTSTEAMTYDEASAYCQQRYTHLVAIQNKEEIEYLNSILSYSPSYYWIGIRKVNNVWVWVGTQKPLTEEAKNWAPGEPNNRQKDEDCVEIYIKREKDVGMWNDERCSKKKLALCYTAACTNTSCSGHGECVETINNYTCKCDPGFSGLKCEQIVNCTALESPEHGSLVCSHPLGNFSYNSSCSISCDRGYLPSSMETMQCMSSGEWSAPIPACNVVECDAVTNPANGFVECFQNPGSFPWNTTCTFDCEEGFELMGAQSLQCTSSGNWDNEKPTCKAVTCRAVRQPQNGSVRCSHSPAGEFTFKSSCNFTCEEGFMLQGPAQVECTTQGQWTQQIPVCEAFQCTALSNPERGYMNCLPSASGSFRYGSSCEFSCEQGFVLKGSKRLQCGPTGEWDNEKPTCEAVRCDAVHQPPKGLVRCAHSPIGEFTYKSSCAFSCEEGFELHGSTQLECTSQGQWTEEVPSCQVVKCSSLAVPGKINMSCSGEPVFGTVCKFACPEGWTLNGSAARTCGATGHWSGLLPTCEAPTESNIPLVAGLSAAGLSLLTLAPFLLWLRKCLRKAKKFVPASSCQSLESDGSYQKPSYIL

Cc1cccc(O)c1C
not listed: [19] | [20]
inactive: all other assays above

CCN(CC)C(=S)SSC(=S)N(CC)CC
inactive: [1] | [2] | [3] | [11]
active: [5] 34.8 µM | [6] 16.3 µM | [7] 24.6 µM | [8] 12.4 µM | [9] 31.2 µM | [12] 27.8 µM | [19] 25.5 µM | [13] 39.8 µM | [14] 20 µM | [15] 31.7 µM | [16] 34.6 µM | [18] 26.4 µM

S=P(N1CC1)(N1CC1)N1CC1
not listed: [10]
inactive: all other assays above

O=C(O)CO
active: [2] 6.77 µM | [3] 0.679 µM
inactive: [1] | [2] | [3] | [4] | [11]

FC(F)=C(F)C(F)(F)C(F)(F)C(F)(F)C(F)(F)C(F)(F)C(F)(F)F
not listed: [13]
inactive: all other assays above

O=C(NO)C1(NS(=O)(=O)c2ccc(Oc3ccc(F)cc3)cc2)CCOCC1
not listed: [3]
inactive: all other assays above

CCCCCOC(C)=O
not listed: [2] | [3]
inactive: all other assays above

CC1(C)C(=O)N(Cl)C(=O)N1Cl
not listed: [2] | [3] | [4] | [10] | [11] | [19]
inactive: all other assays above
